The source of these data is PubChem BioAssay AID1654 (Sanford-Burnham Center for Chemical Genomics, 2009).

Among all 290,000 compounds or so, about 1,500 (0.52%) were called active. Rule as the data show it: active = inhibition above about 50%; inactive = the rest. Many of the other results were omitted from the sample, so actives are more common in it than they were.

This experiment concerns the target Dual specificity protein phosphatase 3 (Homo sapiens) (UniProt P51452). The experiment in a line: inhibition of human DUSP3 activity – biochemical, absorbance, uHTS, primary screen (AID 1654).
The mark [1] stands for this setting: recombinant VHR phosphatase, pNPP absorbance, at 13.3 µM, stronger effect = higher value.

Sequence of Dual specificity protein phosphatase 3 (Homo sapiens) (P51452 whole entry, looked up): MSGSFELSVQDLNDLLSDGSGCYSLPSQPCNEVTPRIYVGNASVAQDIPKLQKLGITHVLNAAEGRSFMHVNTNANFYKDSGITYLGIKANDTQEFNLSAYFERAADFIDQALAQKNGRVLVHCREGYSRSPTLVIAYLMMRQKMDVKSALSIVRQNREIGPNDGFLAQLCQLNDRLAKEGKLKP

Consider `COc1cc(C(=S)NCc2ccccc2)cc(Br)c1O`, for which the inhibition – broadly, the drop in the measured response relative to a control, in per cent – under setting [1] was 25.9% (inactive).

Consider `CC(=O)Nc1ccc(NC(=O)CSc2nnnn2-c2ccccc2F)cc1`, for which the inhibition under setting [1] was 30% (inactive).

On to `COc1ccc2oc(=O)cc(-c3cc4ccccc4o3)c2c1`, for which the inhibition under setting [1] was 52.7% (active).

On to `COc1cc2c(cc1OC)C(C)N(S(=O)(=O)c1cnc(Cl)c(Cl)c1)CC2` (centres undefined), for which the inhibition under setting [1] is 51.2% (active).

In the case of `CCC(C)c1ccccc1NC(=O)CN(C)CC(=O)Nc1ccccc1SC` (centres undefined), the inhibition under setting [1] is -2.9% (inactive).

Consider `CCn1c(=S)sc2c(=O)n(CC(=O)Nc3ccc(OC)cc3)c(C)nc21`, for which the inhibition under setting [1] was 57.9% (active).

Consider `CCn1cc(S(=O)(=O)c2cccc(C)c2)c(=O)c2cc(F)c(N3CCN(C)CC3)cc21`, for which, under setting [1], the inhibition is 5.7% (inactive).

Regarding `Cc1cc(=O)oc2c3c(cc(OCC(=O)NCc4ccccn4)c12)OC(C)(C)CC3`, the inhibition under setting [1] is -2.9% (inactive).

As for `CCOc1ccc(CCNC(=O)CCc2nnc3ccc(N4CCCC4)nn23)cc1OCC`, the inhibition under setting [1] was 21.2% (inactive).

As for `CCn1c(=S)sc2c(=O)n(CC(=O)Nc3cccc(Br)c3)c(C)nc21`, under setting [1], the inhibition was -3.6% (inactive).

Consider `COc1cc(NC(=S)N2CCCC(C)C2)cc(OC)c1OC` (centres undefined), for which the inhibition under setting [1] was 56.3% (active).

In the case of `CCCn1c(C(O)c2cc(OC)ccc2OC)nc2ccccc21` (centres undefined), under setting [1], the inhibition was 6.4% (inactive).

`Cc1cc(C)nc(NNC2=CC(=O)CC(C)(C)C2)n1`: the inhibition under setting [1] was 51.3% (active).

For `COc1cc2cc(C(=O)N/N=C/c3cccc(OC)c3OC)[nH]c2cc1OC`, the inhibition under setting [1] is 58.2% (active).

`COc1ccc(N2CCN(C(=O)c3ccc(N4CCCCS4(=O)=O)cc3)CC2)cc1`: the inhibition under setting [1] was 21.1% (inactive).

On to `Cc1ccc(NC(=O)c2nc[nH]c2C(=O)N[C@@H](CCCCNC(=O)OC(C)(C)C)C(=O)OC(C)(C)C)cc1`, for which, under setting [1], the inhibition is -0.7% (inactive).

As to `O=C(COC(=O)C1CC2C=CC1C2)Nc1ccccc1` (centres undefined), the inhibition under setting [1] was -9.6% (inactive).

Turning to `COc1cc(C(=O)NCc2ccc(-n3cccc3)cc2)cc(OC)c1OC`, the inhibition under setting [1] was 33.3% (inactive).

In the case of `CSc1ncccc1C(=O)NC1CCCCCC1`, under setting [1], the inhibition was 21.8% (inactive).

Consider `CCOc1ncccc1C(=O)N(CC)CC(=O)Nc1ccc(NC(C)=O)cc1`, for which, under setting [1], the inhibition was 1.3% (inactive).

Regarding `CC(=O)N1CCc2cc(S(=O)(=O)NC3CCCCC3)ccc21`, the inhibition under setting [1] was -7.7% (inactive).

In the case of `Cc1cc(C)cc(N(CCC#N)C(=O)CN2C(=O)NC3(CCCC3)C2=O)c1`, the inhibition under setting [1] is -12.4% (inactive).

`CCN(CC)CCNC(=O)Cn1cnc2sc(C)c(S(=O)(=O)N3CCOCC3)c2c1=O`: the inhibition under setting [1] is 57.3% (active).

Turning to `O=C(CCS(=O)(=O)c1ccc2c(c1)NC(=O)CS2)NCc1ccccc1Cl`, the inhibition under setting [1] was 25.2% (inactive).

For the molecule `O=C(CNC(=O)c1cccnc1)N/N=C/c1cccnc1`, under setting [1], the inhibition was 17.2% (inactive).

Take `Cc1cc(N2C(=O)C(O)=C(C(=O)c3ccc(C)o3)C2c2ccc(OCc3ccccc3)cc2)no1` (centres undefined): the inhibition under setting [1] was 12.3% (inactive).

As to `CCc1ccc(OCC(=O)OC(C)C(=O)NC2CC2)cc1` (centres undefined), the inhibition under setting [1] is 5% (inactive).

As for `CSc1ncccc1C(=O)OCC(=O)N1CCOCC1`, under setting [1], the inhibition was 39.8% (inactive).

As to `COC(=O)NNC1=CC(=O)CC(C)(C)C1`, the inhibition under setting [1] is 1.2% (inactive).

Regarding `CCOc1c(Br)cc(/C=C2\C(=O)N(CCC#N)N=C2C)cc1OC`, the inhibition under setting [1] is 0.9% (inactive).

Turning to `COc1ccc(CCNS(=O)(=O)c2ccc(F)cc2)cc1OC`, the inhibition under setting [1] was 2.8% (inactive).

Consider `Cn1c(=O)n(C)c2cc(S(=O)(=O)N3CCCc4ccccc43)ccc21`, for which, under setting [1], the inhibition is 3.5% (inactive).

Consider `C#CC(CCN1CCCCC1)(OC)c1ccccc1` (centres undefined), for which the inhibition under setting [1] is 5.2% (inactive).

With `Cc1c(CC(=O)N2CCN(C(=O)C3COc4ccccc4O3)CC2)c(=O)oc2c(O)c(O)ccc12` (centres undefined), under setting [1], the inhibition was 9.7% (inactive).

For the molecule `CCOc1ccccc1CN1CCN(C2CCC2)CC1CCO` (centres undefined), the inhibition under setting [1] is 6.5% (inactive).

With `CC(C)c1ccc(NC2CCCN(C(=O)c3ccncc3)C2)cc1` (centres undefined), the inhibition under setting [1] is 13.7% (inactive).

For `CC(=O)N[C@@H](C)C(=O)N1CCC(n2nccc2NC(=O)CCCc2ccccc2)CC1`, under setting [1], the inhibition was 10.4% (inactive).

On to `Cn1c(CCc2ccccc2)nnc1SCC(N)=O`, for which the inhibition under setting [1] was 2.3% (inactive).

With `CC1CCCCC1NC(=O)C1CCCN1S(=O)(=O)c1cccc2nsnc12` (centres undefined), the inhibition under setting [1] was 16.6% (inactive).

Turning to `NC(=O)N1CCc2ccccc21`, the inhibition under setting [1] is 30.9% (inactive).

With `COCCN(C(=S)Nc1cccc(Cl)c1C)C(C)c1ccco1` (centres undefined), the inhibition under setting [1] is 19.1% (inactive).

In the case of `O=[N+]([O-])c1cc([N+](=O)[O-])c(Oc2cc(F)cc(F)c2F)cc1NN1CCCCC1`, the inhibition under setting [1] is 16.6% (inactive).

With `CCn1nnnc1SCC(=O)Nc1ccc(N(C)C)cc1`, the inhibition under setting [1] is 54.4% (active).

On to `CCC(CC)C(=O)N1CCN(c2cccc(C)c2C)CC1`, for which, under setting [1], the inhibition was -4.1% (inactive).

For the molecule `CCc1cc(-c2nnc(SCC(=O)NC3CC3)n2C)cs1`, the inhibition under setting [1] was 24% (inactive).

Consider `Cc1nc(C)c(-c2nnc(-c3cccc(S(=O)(=O)N(C)C)c3)o2)cc1C(=O)NN`, for which the inhibition under setting [1] was 1% (inactive).

Regarding `CC(C)CCNC(=O)C1CCCN(S(=O)(=O)c2ccc(F)cc2)C1` (centres undefined), under setting [1], the inhibition is 53.4% (active).

With `COCCCNC(=O)C1CC(=O)N(c2ccc(C)cc2)C1` (centres undefined), under setting [1], the inhibition was 3.4% (inactive).

As to `CCc1nnc(NC(=O)c2sc3nc(C)cc(COC)c3c2N)s1`, the inhibition under setting [1] is 3.9% (inactive).

Turning to `COc1ccc(-c2cc(C(=O)N(C)Cc3ccccc3)c3ccccc3n2)cc1`, under setting [1], the inhibition is 12.2% (inactive).

Consider `CC(=O)Nc1ccc(S(=O)(=O)N2CCC(C(=O)NC3CC3)CC2)cc1`, for which, under setting [1], the inhibition was 14.9% (inactive).

Turning to `CCC(C(=O)NC1CCCC1)N(C(=O)Cn1nnc(-c2ccc(C)o2)n1)c1ccc(OC)c(OC)c1` (centres undefined), under setting [1], the inhibition was 13% (inactive).

With `Nc1nc(SCC(=O)Nc2ccc(Cl)cc2C(F)(F)F)n[nH]1`, the inhibition under setting [1] was 2.5% (inactive).

For the molecule `CCN(C(=O)CSc1nnc(-c2ccncc2)o1)c1ccccc1`, under setting [1], the inhibition is 11% (inactive).

For `COc1cccc(OC)c1C(=O)Nc1c(C(=O)N2CCN(c3ccccn3)CC2)oc2ccccc12`, under setting [1], the inhibition was 52.1% (active).

As to `COCC(=O)Nc1c(C(=O)N2CCCC2)oc2ccccc12`, the inhibition under setting [1] is 1% (inactive).

In the case of `Cc1cc(C(=O)N2CCN(c3ccccn3)CC2)c(C)o1`, the inhibition under setting [1] was -2.1% (inactive).

`CCOc1ccc(CN2CCN(Cc3ccc4cc(F)ccc4n3)CC2CCO)cc1` (centres undefined): the inhibition under setting [1] is 6.4% (inactive).

For the molecule `Cc1cccc(C(=O)OCC(=O)Nc2ccc(F)cc2)c1`, the inhibition under setting [1] was 8% (inactive).

On to `Cc1cc(C)nc(-n2ncc3c2CC(c2ccc(C(C)C)cc2)CC3=O)n1` (centres undefined), for which the inhibition under setting [1] was 1.9% (inactive).

Consider `NC(=S)Nc1c(Cl)cccc1Cl`, for which the inhibition under setting [1] was 24.6% (inactive).

For the molecule `CSCCNC(=O)c1ccc2nc(Cc3ccccc3F)oc2c1`, the inhibition (recombinant VHR phosphatase, pNPP absorbance; at 13.3 µM; stronger effect = higher value) is 63.9% (inactive) and the inhibition (recombinant VHR phosphatase, pNPP absorbance; measured here: average of confirmation repeats; at 13.3 µM; stronger effect = higher value) was 2.8%.

Regarding `Cc1ccc(NC2CCCN(C(=O)CCc3cn[nH]c3)C2)cc1C` (centres undefined), the inhibition under setting [1] is -2.7% (inactive).

Consider `CCOc1cc(/C=N/O)ccc1OCc1ccccc1F`, for which, under setting [1], the inhibition was -4.1% (inactive).

In the case of `CCOc1cc(/C=N/NC(=O)OC)ccc1OCCSc1ccc(Cl)cc1`, under setting [1], the inhibition is -3.8% (inactive).

Take `CC(=O)c1nn(-c2cccc(C(F)(F)F)c2)c(=O)[nH]c1=O`: the inhibition under setting [1] was -9.5% (inactive).

Take `CN(CCO)c1ccc(/C=N/Nc2nncc3ccccc23)cc1`: the inhibition under setting [1] was 18.2% (inactive).

Consider `O=C(Nc1ccc(OCC(=O)N2CCOCC2)cc1)c1cc(F)c(F)cc1Cl`, for which, under setting [1], the inhibition is 25.5% (inactive).

On to `O=C1COc2ccc(S(=O)(=O)Nc3ccc(OC(F)(F)F)cc3)cc2N1`, for which the inhibition under setting [1] was -1.9% (inactive).

For the molecule `Cc1ccc(C)c(SCc2nc3sc(C(=O)O)c(C)c3c(=O)[nH]2)c1`, the inhibition under setting [1] was 7.2% (inactive).

`COc1ccccc1NC(=O)CSc1nc2sc3c(c2c(=O)n1-c1ccccc1)CCN(C)C3`: the inhibition under setting [1] was 9.1% (inactive).

`Cc1ccc(-c2nc(SCC(=O)Nc3ccccc3OC(F)F)c3c(C)c(C(=O)O)sc3n2)cc1`: under setting [1], the inhibition was 113% (active).

For `O=c1c(-c2cccc(Cl)c2)c[nH]n1-c1ccccc1`, the inhibition under setting [1] was 12.5% (inactive).

`Cn1nnc(NC(=S)NC(=O)c2ccccc2)n1`: the inhibition under setting [1] was 8.5% (inactive).

Take `Cc1ccc(S(=O)(=O)N2CCC(C(=O)N[C@@H](C)C(=O)NCCc3ccccc3)CC2)cc1`: the inhibition under setting [1] is 6.2% (inactive).

With `Cc1cc(C)c(C#N)c(Nc2cccc(Br)c2)n1`, under setting [1], the inhibition was 0.3% (inactive).

For `CCCn1cc(S(=O)(=O)c2ccc(C)cc2)c(=O)c2cc(OCC)ccc21`, the inhibition under setting [1] is -25.6% (inactive).

In the case of `COc1cccc(-c2coc3cc4oc(=O)c(CC(=O)O)c(C)c4cc23)c1`, the inhibition under setting [1] is 57.3% (active).

In the case of `CCn1c(=O)c(=O)n(CC)c2cc(S(=O)(=O)N3CCc4ccccc43)ccc21`, the inhibition under setting [1] is 50.3% (active).

For `Cc1c(CC(=O)NCCCCCC(=O)O)c(=O)oc2cc3occ(-c4ccccc4)c3cc12`, the inhibition under setting [1] is -11% (inactive).

Turning to `Cc1c(C(=O)NC(C)C2CC3CCC2C3)cccc1[N+](=O)[O-]` (centres undefined), the inhibition under setting [1] was 54.4% (active).

For the molecule `CCN(CC)c1ccc(NC(=O)CCc2nnc3ccc(N4CCCCC4)nn23)c(C)c1`, the inhibition under setting [1] was 56.7% (active).

`Cc1nc(Nc2ccc3c(c2)OCCO3)c2nnn(Cc3ccccc3Cl)c2n1`: the inhibition under setting [1] is 18.2% (inactive).

`CCOc1ccc2[nH]c(=O)c(CN(CCCO)S(=O)(=O)c3ccc(F)cc3)cc2c1`: the inhibition under setting [1] was 39.4% (inactive).

In the case of `Cc1c(CCC(=O)O)c(=O)oc2cc3occ(-c4ccccc4)c3cc12`, under setting [1], the inhibition is -4.9% (inactive).

In the case of `Cc1ccc(S(=O)(=O)N2CCC(C(=O)N[C@@H](C)C(=O)NCc3ccccc3)CC2)cc1`, the inhibition under setting [1] is 1.5% (inactive).

Consider `CC(=O)c1cccc(NC(=O)C2CCCN2S(=O)(=O)c2cccc3nsnc23)c1` (centres undefined), for which the inhibition under setting [1] was 54.2% (active).

With `CC1CCN(C(=O)c2ccc(S(=O)(=O)Cc3cc(F)ccc3F)c([N+](=O)[O-])c2)CC1`, the inhibition under setting [1] is 4.1% (inactive).

Regarding `CCOC(=O)c1cccc(NC(=O)CCc2nnc3ccc(N4CCOCC4)nn23)c1`, under setting [1], the inhibition was 10.4% (inactive).

Regarding `Cc1cc(NC(=O)[C@H](C)NC(=O)c2ccco2)ccc1Br`, under setting [1], the inhibition is 10% (inactive).

In the case of `COC(=O)c1c(C)[nH]c(C(=O)/C=C/c2ccc(Cl)cc2)c1C`, the inhibition under setting [1] is -0.3% (inactive).

As to `COc1ccc(CNC(=O)CN(c2ccc(OC)c(Cl)c2)S(=O)(=O)c2ccc(C)cc2)cc1`, the inhibition under setting [1] is 59.1% (active).

As for `Cc1ccc(C(NC(=O)N2CCCC2)C(Cl)(Cl)Cl)cc1F` (centres undefined), the inhibition under setting [1] is 51.3% (active).
